# Data as given in PubChem BioAssay (Tox21).
# Inconclusive results are not listed. Unmarked numbers belong to inactive results. Active and inactive are the calls of the source. Calls come from the whole dose curve; as a rule, active = well fitted activation curve with a large enough effect in the signal ratio in the repeat runs (not every such curve was filed as active); inconclusive = weak or mixed curves; inactive = flat fitted curve, though single readings scatter; the % refers to the signal ratio.
# Assay: p53 small molecule agonists, cell-based qHTS assay (AID 1963582)
# Settings: HCT-116 p53RE-bla reporter, beta-lactamase FRET ratio, 16 h; series mostly up to 66 µM; activation: at the top concentration
# Text: National Center for Advancing Translational Sciences [NCATS]
# Division of Preclinical Innovation [DPI]
# U.S. Environmental Protection Agency [EPA]
# National Institutes of Environmental Health Sciences [NIEHS]
# National Toxicology Program [NTP]
# U.S. Food and Drug Administration [FDA]
# p53, a tumor suppressor protein, is activated following cellular insult, including DNA damage and other cellular stresses. The activation of p53 regulates cell fate by inducing DNA repair, cell cycle arrest, apoptosis, or cellular senescence. The activation of p53, therefore, is a good indicator of DNA damage and other cellular stresses. […] The activation of the reporter gene under culture conditions can be detected by fluorescence intensity. This cell line was used to screen the Tox21 10K compound library in a 1536-well plate format and to identify agonists that activate the p53 signaling pathway.
# Tox21 Assay Protocol Summary:
# The p53RE-bla cells were dispensed at 4,000 cells/5 ul/well in 1536-well black wall/clear bottom plates using a Multidrop dispenser. After the assay plates were incubated at a 37 C/5% CO2 incubator for 5 hours, 23 nL of compounds dissolved in DMSO, positive controls or DMSO only was transferred to the assay plate by a pin tool. The plates were incubated at 37 C for 16 hours. After 1 uL of LiveBLAzerTM B/G FRET substrate was added using a Flying Reagent Dispenser, the plates were incubated at room temperature for 2 hours, and fluorescence intensity was measured by an Envision plate reader.
# % is set by controls: 0 for no effect and ±100 for the full control effect.
SMILES,activation,Potency
CCC(C)(C)C,2%,–
C/C=C/C(=O)CCCC,0.416%,–
Cc1cc(O)cc2c1O[C@](C)(CCC[C@H](C)CCC[C@H](C)CCCC(C)C)CC2,-0.369% [at 30.3 µM],–
Nc1cc(=O)[nH]c(N)n1,2.17% [at 30.3 µM],–
CN(C)C(=S)SC(=S)N(C)C,-0.0552% [at 30.3 µM],–
C=CCOCC(O)CO (stereo not given),0.579%,–
CC(=O)[O][Al][O]C(C)=O,-0.539%,–
N#CCN(CC#N)CCN(CC#N)CC#N,0.921%,–
CCCOC(C)=O,0.799%,–
CC(=O)N[C@@H](Cc1ccc(O)cc1)C(=O)O,-0.0756% [at 30.3 µM],–
CC(C)C(=O)OCCOc1ccccc1,-0.23%,–
COC(c1ccccc1)(c1ccccc1)[C@H](Oc1nc(C)cc(C)n1)C(=O)O,-1.89% [at 30.3 µM],–
CCCC[C@H]1CN(CC2CCOCC2)C(=O)OC12CCN(C1(C)CCN(C(=O)c3c(C)ncnc3C)CC1)CC2,-2.25%,–
O=C(c1ccc(OCCN2CCCCC2)cc1)c1c(-c2ccc(O)cc2)sc2cc(O)ccc12,-3.31% [at 30.3 µM],–
ClC(c1ccccc1)(c1ccccc1)c1ccccc1,-7.34%,–
CCC(CO)CO,1.18%,–
O=C1c2c(O)ccc(Nc3ccc(CCO)cc3)c2C(=O)c2c([N+](=O)[O-])ccc(O)c21,-5.85%,–
C#CC(C)(O)CC(C)C (stereo not given),0.32%,–
CCOC(C)(C)C,-1.54%,–
CCOC(=O)n1ccn(C)c1=S,–,inactive

SMILES,activation,Potency
CC(C)=CCC/C(C)=C/C#N,-1.53%,–
C=CCCC=C,0.538%,–
Cc1ccc(S(=O)(=O)NC2CCCCC2)cc1,-1.55%,–
Nc1nnnn1-c1ccccc1,1.33% [at 30.3 µM],–
CCCC[O][Al]([O]CCCC)[O]CCCC,0.0709%,–
CCC(=O)c1ccc(O)cc1,3.18% [at 30.3 µM],–
CCCCCCCCS(=O)(=O)Cl,-2.63%,–
COc1cc(S(N)(=O)=O)cc(C(=O)O)c1OC,1.37% [at 30.3 µM],–
Nc1ccc([N+](=O)[O-])c(C(F)(F)F)c1,1.38% [at 30.3 µM],–
NCC1CCCC(CN)C1 (stereo not given),1.38%,–
OCCCCl,0.53%,–
CC(C)CC(O)CC(C)C,-2.35%,–
COS(=O)(=O)O,0.525%,–
CC(C)OC(=O)C(O)(CC(=O)O)CC(=O)O,-0.0746%,–
CCCCCC(=O)CC,0.543%,–
NC(=O)c1ncn([C@@H]2O[C@H](CO)[C@@H](O)[C@H]2O)c1O,2.25% [at 30.3 µM],–
CCN(Cc1cccc(S(=O)(=O)O)c1)c1ccccc1,-1.74%,–
CC(=O)Nc1c(I)cc(I)c(C(=O)O)c1I,-0.933% [at 30.3 µM],–
COC(=O)c1ccccc1C(=O)c1ccc(OCCN2CCCCC2)cc1,0.178% [at 30.3 µM],–
NCCC(O)(P(=O)(O)O)P(=O)(O)O,1.26% [at 30.3 µM],–
